GDH-TPI counter-1 – counter-screen for M. tuberculosis FBA inhibitors: GDH-TPI coupled enzymes; actives 1.2% (n = 360,000); GDH-TPI coupled enzyme counterscreen, NADH absorbance; inhibition, % at 4.8 µM; AID 588335; in the data active = inhibition above about 30%;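 note: 0% = DMSO wells and 100% = wells lacking the enzyme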
FadD28 binding – M. tuberculosis FadD28 bisubstrate binding inhibition. AID 588549. actives 0.22% (n = 360,000). FadD28 bisubstrate probe binding, fluorescence polarization. inhibition, % at 12.5 µM; in the data active = inhibition above about 8.5%, passing the limit was not always enough
Mtb BioA inh – inhibitors of Mycobacterium tuberculosis BioA enzyme. actives 0.096% (n = 360,000). AID 602481. inhibition, % at 9.99 µM. purified M. tuberculosis BioA enzyme, plate reader; in the data active = inhibition above about 40%
Mtb FBA inh – inhibits M. tuberculosis FBA enzyme; P9WQA3; purified M. tuberculosis FBA, fluorescence read-out; inhibition, % at 1 µM; actives 2.3% (n = 360,000); AID 588726;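 note: 0% = vehicle and 100% = reference inhibitor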
Rv3671c inh – inhibits the M. tuberculosis serine protease Rv3671c | inhibition, % at 5.96 µM | actives 0.048% (n = 320,000) | P9WHR9; in the data active = inhibition above about 38%;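 note: extracellular domain of Rv3671c used as enzyme; 0% = enzyme with DMSO and 100% = no enzyme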
Target sequence (P9WHR9 whole entry, looked up, the tested form may be a part): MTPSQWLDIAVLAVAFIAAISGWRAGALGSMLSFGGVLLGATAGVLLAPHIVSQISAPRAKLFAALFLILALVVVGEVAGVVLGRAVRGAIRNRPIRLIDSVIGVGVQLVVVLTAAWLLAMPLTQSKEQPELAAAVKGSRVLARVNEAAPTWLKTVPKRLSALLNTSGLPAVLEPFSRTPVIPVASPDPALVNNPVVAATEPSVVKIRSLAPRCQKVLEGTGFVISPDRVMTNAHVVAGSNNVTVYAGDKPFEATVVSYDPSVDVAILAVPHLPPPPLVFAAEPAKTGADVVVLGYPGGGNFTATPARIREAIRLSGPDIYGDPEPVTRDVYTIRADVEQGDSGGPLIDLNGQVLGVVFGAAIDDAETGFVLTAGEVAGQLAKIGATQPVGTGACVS
Mtb FBA confirm – confirmation of M. tuberculosis fructose-bisphosphate aldolase inhibitors | shares compounds with Mtb FBA inh | purified M. tuberculosis FBA, fluorescence read-out | inhibition, % at 1 µM | actives 78% (n = 5,600) | AID 651616;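 note: 0% = vehicle wells and 100% = reference inhibitor wells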
GDH-TPI counter-2 – GDH-TPI inhibition counter-screen for FBA inhibitors; shares compounds with Mtb FBA inh; GDH-TPI coupled enzyme counterscreen, fluorescence; inhibition, % at 1 µM; actives 81% (n = 5,600); AID 652141; in the data active = inhibition above about 10%
GDH-TPI DR – counter-screen for M. tuberculosis FBA inhibitors: GDH-TPI dose response; GDH-TPI coupled enzyme assay, fluorescence, artifact counterscreen; IC50, µM; actives 79% (n = 170); shares compounds with Mtb FBA inh; call rule not given here
An asterisk follows results filed as active; . = not tested or not shown; + = active, no number. Compounds with a hit are over-represented: about 3% of the library has one in this group of screens. Cut-off read from the data, not from the text of the source, unless noted: active = inhibition above about 27%; inactive = the rest.

SMILES	GDH-TPI counter-1	FadD28 binding	Mtb BioA inh	Mtb FBA inh	Rv3671c inh	Mtb FBA confirm	GDH-TPI counter-2	others
COc1ccc(CSc2nc(C)cc(C)c2C#N)cc1	15	-1	5	2	-7	.	.
CCOc1cc(/C=N/NC(=O)c2c(-c3ccccc3)noc2C)ccc1O	29	0	6	-6	-8	.	.
COc1ccccc1C=NN=C1c2ccccc2-c2ccccc21	-6	-1	.	2	.	.	.
COc1cc2oc(=O)c(CC(=O)N3C[C@H]4C[C@@H](C3)c3cccc(=O)n3C4)c(C)c2cc1Cl	20	-3	0	45*	.	35*	28*
C[C@H]1CN([C@@H](C)CO)S(=O)(=O)c2ccc(C#CCN(C)C)cc2O[C@@H]1CN(C)Cc1ccccc1	.	.	4	.	.	.	.
C(=N\Nc1ccc2nncn2n1)/c1ccco1	18	-1	.	0	12	.	.
O=C1c2ccccc2NC(c2ccccn2)N1c1ccccc1F (stereo unspecified)	3	-1	1	62*	0	+	199*
Cc1cc2oc(=O)c3c(c2cc1OC(=O)c1ccco1)CCCC3	14	-2	0	4	7	.	.
CNC(=O)c1cc2cc(OC)ccc2oc1=N	6	0	0	54*	0	28*	16*
Cc1ccc2nc3c(cc(C(=O)NCc4ccco4)c(=N)n3C3CCCC3)c(=O)n2c1	-1	0	0	39*	7	92*	76*
COc1cccc(-c2cnc3c(c2)C(=O)N([C@H](C)CO)C[C@H](C)[C@@H](CN(C)Cc2ccc(F)cc2)O3)c1	.	.	1	.	.	.	.
Cc1c2n(c3ccccc13)CCC2=O	6	-2	5	28*	-4	77*	68*
CCCCn1c(=O)[nH]c(=O)c2c(C(=O)OCC)cc(-c3cccs3)nc21	5	0	.	69*	1	12	7	GDH-TPI DR=1.3*
C[C@@H]1CN([C@@H](C)CO)S(=O)(=O)c2ccc(-c3ccccc3F)cc2O[C@H]1CN(C)C(=O)C1CC1	.	.	4	.	.	.	.
CC(C)c1ccc(S(=O)(=O)N2CCN(CC(O)CN3CCOCC3)CC2)cc1 (stereo unspecified)	-1	-1	1	51*	9	82*	70*
Nc1ccccc1C(=O)NC1CCCNC1=O (stereo unspecified)	-2	0	-1	61*	1	+	+
CN(C)c1cc2c3ccccc3n(C)c2cc1N	15	0	-1	71*	.	147*	134*
C[C@H]1CN([C@@H](C)CO)C(=O)c2cc(-c3cccc(C#N)c3)cnc2O[C@H]1CN(C)C(=O)C1CCC1	.	.	-1	.	.	.	.
Cc1nnc(NC(=O)c2cc3ccccc3o2)s1	11	1	-3	-2	1	.	.
COc1ccc(OC)c(/C=N/NC(=O)CCc2ccc(O)c(O)c2)c1	5	-4	.	43*	7	127*	99*
Cc1ccc(/C=N/N=C2/NC(=O)C(CC(=O)Nc3ccccc3)S2)o1 (stereo unspecified)	30	-2	-1	-1	4	.	.
Cc1cc(=O)oc2cc(NC(=S)NCc3ccccn3)ccc12	9	0	2	24	5	.	.
C[C@H]1CN([C@@H](C)CO)C(=O)c2cc(C#Cc3cccnc3)cnc2O[C@@H]1CN(C)C(=O)CN(C)C	.	.	5	.	.	.	.
O=c1c2c(nc3cc(-c4cccc(F)c4)[nH]n13)CCC2	3	0	0	37*	4	-4	-3
CCCN1C(=O)c2ccccc2NC1c1ccc(OC)cc1OC (stereo unspecified)	0	1	2	81*	1	45*	43*
SMILES	GDH-TPI counter-1	FadD28 binding	Mtb BioA inh	Mtb FBA inh	Rv3671c inh	Mtb FBA confirm	GDH-TPI counter-2	others
CCCNC(=O)C[C@@H]1CC[C@@H]2[C@@H](COc3ccc(NC(=O)C4CCCC4)cc3C(=O)N2C)O1	.	.	-2	.	.	.	.
N#Cc1nc(-c2ccco2)oc1NCCc1ccccc1	20	1	1	41*	-1	49*	40*
Nc1ncccc1C(=O)OCC(=O)NC1CCCCCC1	11	-3	0	33*	-16	56*	43*
COc1ccc(-c2cc(C(=O)OCc3ccccn3)c3ccccc3n2)cc1	1	-3	3	44*	0	107*	86*
O=C(c1ccc2c(c1)OCO2)N1CCN(c2ccc(Cl)cc2)CC1	10	0	.	1	0	.	.
C[C@@H](NC(=O)[C@H]1[C@H](CO)[C@H]2Cn3c(cccc3=O)[C@H]2N1Cc1ccncc1)c1ccccc1	.	.	0	.	.	.	.
COCCCn1c(C(=O)NCCC2=CCCCC2)cc2c(=O)n3ccccc3nc21	2	-3	-1	47*	10	48*	36*
Nc1cc(Cl)ccc1C(=O)OCC(=O)NC1CCCCC1	0	-2	.	13	-6	.	.
CCCCc1cc(=O)oc2cc(OCC(=O)Nc3ccccn3)ccc12	-5	-4	-1	46*	10	68*	58*
Cc1ccc(CNC(=O)c2ccccc2N)cc1	-10	-5	-1	60*	1	80*	60*
O=C(/C=C/c1ccccc1)NCc1ccco1	9	-1	-1	0	2	.	.
O=c1ccc2cc3c(-c4ccccc4)coc3cc2o1	9	-1	8	12	.	.	.
Cc1cc(NS(=O)(=O)c2ccc(Nc3nc(-c4ccc(C)c(C)c4)cs3)cc2)no1	6	1	.	-6	21	.	.
C[C@@H]1CN([C@H](C)CO)C(=O)c2ccccc2-c2ccccc2CO[C@H]1CN(C)C(=O)Nc1ccc2c(c1)OCO2	.	.	2	.	.	.	.
CCN1C[C@]2(COC(=O)c3ccccc3N)CC[C@H](OC)C34[C@@H]5C[C@H]6[C@H](OC)[C@@H]5[C@](O)(C[C@@H]6OC)[C@@](O)([C@H]13)[C@@H](OC)[C@@H]42	2	1	1	43*	7	59*	39*
C/C=C/c1ccc2c(c1)O[C@H](CN(C)C(=O)CN(C)C)[C@@H](C)CN([C@H](C)CO)S2(=O)=O	.	.	2	.	.	.	.
Cc1cccc(OC(=O)Nc2ccc(C(=O)O)c(O)c2)c1	16	-1	-1	29*	.	+	180*
C[C@H](O)C#Cc1cnc2c(c1)C(=O)N([C@H](C)CO)C[C@H](C)[C@H](CN(C)C(=O)Cc1ccncc1)O2	.	.	0	.	.	.	.
CC(C)OC(=O)c1cc2c(ccn2-c2ccc(F)cc2)n1CC(=O)N1CCN(C(=O)c2ccco2)CC1	13	-4	0	36*	4	+	+
C=CCNC(=O)/C(C#N)=C/c1c(N2CCN(c3cccc(Cl)c3)CC2)nc2c(C)cccn2c1=O	0	0	-2	62*	1	199*	172*
O=C(COc1ccc2c3c(c(=O)oc2c1)CCCC3)N[C@@H](Cc1ccccc1)C(=O)O	10	-4	1	59*	9	7	-1

High-throughput results as filed in PubChem BioAssay.
